From ChEMBL document CHEMBL3988442, “University of Dundee, Small-Polar-MMV Screening Library” (2021)
In all, about 48,000 compounds went through this assay and about 13,000 (27%) showed an effect of 50% or more. The list shows a part of the results.

These compounds were tested on Wolbachia pipientis (assay: Anti-Wolbachia Cell-Based Screen). Conditions: 5 µM.
Assay type: functional
Parameters: scale not given: in the data most compounds retested in dose-response had high values

Row | Compound | Percent Effect [%]
1 | Cc1nc(-c2ccc(C(=O)O)cc2)cc(C2CCN(C(C)C)C2)n1 (stereo not drawn) | -2.545
2 | Cc1nc(CCN)cc(N(C)Cc2nc3ccc(F)cc3[nH]2)n1 | -5.934
3 | CC(C)[C@@H]1CN(C(=O)NCc2ccco2)C[C@H]1N(C)C | -15.37
4 | COc1ccccc1CN1C(=O)O[C@@H]2CN(c3nc(C)cnc3C)C[C@@H]21 | -4.864
5 | CCOCc1cnc2n1CCN(C(=O)Cc1cccs1)C2C (stereo not drawn) | 1.059
6 | CC(C)n1cnnc1CN(C)Cc1ccc(CN(C)S(C)(=O)=O)o1 | -6.062
7 | COc1ccc(CN2C[C@H]3CN(Cc4ccncc4)C(=O)[C@H]3C2)cc1.O=C(O)C(F)(F)F.O=C(O)C(F)(F)F | -3.011
8 | COCCNc1nnc(-c2cnc(C)cn2)s1 | 149.1
9 | Cn1cc(C2CC(=O)NC23CCN(CC2CC2)CC3)cn1.O=C(O)C(F)(F)F (stereo not drawn) | -10.6
10 | CCCc1n[nH]c(C2CN(C(=O)c3cccc4[nH]ncc34)CCO2)n1 (stereo not drawn) | 117.3
11 | N#Cc1ccc(N2CCN(c3cnccn3)CC2)c(C(F)(F)F)c1 | -6.859
12 | COc1ccc(CN(C)[C@@H]2CN(C(=O)c3ccnn3C)C[C@H]2O)cc1 | 97.48
13 | O=C(Nc1ccccc1-c1cccs1)N1CCOCC1 | -11.7
14 | CCC1(c2ccc(NS(=O)(=O)N(C)C)cc2)CCC(=O)NC1=O (stereo not drawn) | 138.3
15 | CC(C)c1nc(C2CCCN(C(=O)c3ccc4nncn4c3)C2)no1 (stereo not drawn) | 123.4
16 | Cn1cnnc1C1CCCN(C(=O)NCCc2ccccn2)C1 (stereo not drawn) | -4.673
17 | CSc1cccc(NC(=O)N2CCCC(CNC(=O)c3ccco3)C2)c1 (stereo not drawn) | -2.877
18 | N#Cc1cn[nH]c1NCc1cc(Cl)cc(Cl)c1O | 77.61
19 | CSCC[C@H](N)C(=O)NCc1cc2n(n1)CCCN(C(=O)N(C)C)C2 | 122.1
20 | FC(F)(F)COCCN1CCN(c2ccc3nncn3n2)CC1 | -1.16
21 | Cc1ccc2c(n1)N(C)CCN(C(=O)NC(C)C)C2.O=C(O)C(F)(F)F | -4.064
22 | Cc1nnc(C(C)N2CCN(Cc3ccc(C(F)(F)F)cc3)CC2)o1 (stereo not drawn) | 124.3
23 | COc1ccc(CNC(=O)CNc2ccccc2OC)cc1 | -12.04
24 | CCNC(=O)NC1CCN(c2ccc(S(=O)(=O)CC)cc2)CC1 | -0.338
25 | Cc1noc2nc(C3CCN(CC4=CCCOC4)CC3)cc(C(F)F)c12.Cl | -4.292
26 | Cc1ccc(CN2CCC(Cc3nnc(CO)n3C)CC2)cc1C | -13.27

Row | Compound | Percent Effect [%]
27 | CCc1nc(N)nc(N(C)Cc2nncn2CCOC)c1C | -4.118
28 | Cc1cnc(C(=O)N2CCCC(Cn3cc(C4CC4)nn3)C2)cn1 (stereo not drawn) | 1.892
29 | COc1cc(C(=O)N(C)Cc2nccn2CC(F)(F)F)ccc1C | 111.1
30 | CCC(=O)N1CCCN(c2cncc(-n3nc(C)cc3C)n2)CC1 | -2.482
31 | CC(C)C[C@H](Nc1nc(C2CCCC2)nc2c1cnn2C)C(N)=O | 1.529
32 | O=C(c1ccsc1)N1CCc2c(CNc3nccs3)n[nH]c2C1 | -7.215
33 | COCCN1CC2(CCCN(C(=O)NCCc3cccs3)C2)CCC1=O (stereo not drawn) | 2.041
34 | CN(C)C(C(=O)N1CC(Oc2ccccc2F)C1)c1ccc(F)cc1 (stereo not drawn) | 10.57
35 | Cc1ccc(-c2c[nH]c([C@@H]3COCCN3Cc3ncc[nH]3)n2)cc1 | 0.7932
36 | CC(C(=O)NCc1ccc(F)cc1)N(C)CCN1CCOCC1 (stereo not drawn) | 8.931
37 | Cc1cc(N2CCC(CO)(CC3CCCCO3)CC2)c2ccccc2n1 (stereo not drawn) | -1.662
38 | O=C(O)C(F)(F)F.O=C(O)C(F)(F)F.O=C1N(Cc2cccnc2)CCC12CCCN(c1ncccn1)C2 (stereo not drawn) | 94.5
39 | O=C(c1cccnc1Oc1ccc(Cl)cc1)N1CC[C@@H](O)C1 | 158.3
40 | CNc1cc(C)nc(NCc2cc(C)cc3c(C)c(C)[nH]c23)n1 | 13.77
41 | NC1CCN(C(=O)c2cnc(Cc3c(Cl)cccc3Cl)nc2O)C1 (stereo not drawn) | -9.17
42 | COCC(=O)N1CCC2(CCN(Cc3ccccn3)CC2)CC1 | -21.07
43 | Cn1cc(C(=O)CC2CCCN2C(=O)c2ccc(Cl)cn2)cn1 (stereo not drawn) | -8.745
44 | CC(C)Oc1ccc(C(=O)N2CCC(Nc3cccnn3)CC2)cn1 | 123.7
45 | CC(C)Oc1cccc(CN2CCC(C(C)N3CCOCC3)CC2)c1 (stereo not drawn) | 8.799
46 | CC1=C(c2ccc(C)cc2)S(=O)(=O)N=C1N1CCc2ccccc21 | 130.8
47 | CC(C)c1nc(C2CCCN(c3ncccn3)C2)no1 (stereo not drawn) | 10.51
48 | N#Cc1ccccc1N1CCCN(C(=O)NCc2cc[nH]n2)CC1 | 136.7
49 | CC(C(N)=O)S(=O)(=O)Cc1cc(Cl)c2c(c1)OCO2 (stereo not drawn) | -4.736
50 | CN1CCN(CC2CC2)C(=O)c2cnc(N3CCC(CO)CC3)nc21 | 85.31
51 | CC(C)c1cc(NC2CCN(C(=O)N3CCCC3)CC2)ncn1 | -23.56
52 | CCc1nc(CCNc2ncccc2C#N)sc1C | -8.813

Row | Compound | Percent Effect [%]
53 | COCCCn1ccc(NC(=O)NCCCn2ccnc2)n1 | 5.848
54 | CCCN1CC2(CCN(c3ccc(C(C)=O)cn3)CC2)CC1C(=O)O (stereo not drawn) | 10.16
55 | O=C(O)C(F)(F)F.c1ccn(Cc2noc3c2CN(Cc2ccsc2)CC3)c1 | -2.985
56 | CN1CCN(C(=O)N2CC[C@@](O)(c3ccccc3)[C@H]3CCCC[C@@H]32)CC1 | -18.77
57 | COc1ccc(C2CC(=O)Nc3c2nc2n3CCCC2)cc1OC (stereo not drawn) | 9.396
58 | Cc1cn2c(n1)CCC(NC(=O)CCCn1cncn1)C2 (stereo not drawn) | 102.3
59 | CC(C#N)CSc1ccccc1NCC(=O)Nc1ccc(F)cc1 (stereo not drawn) | -2.506
60 | O=C(c1ccccn1)N1CC[C@H]2C(=O)N(c3ccsc3)CCO[C@H]2C1 | -15.02
61 | O=C(NCCN1CCCCCC1)c1coc(COc2ccc(F)cc2)n1 | -5.25
62 | CCOC1CCCN(C(=O)c2[nH]nc(C(C)C)c2Br)C1 (stereo not drawn) | -3.012
63 | O=C1NCCO[C@H]2CN(C(=O)CCc3ccccc3Cl)CC[C@@H]12 | -36.6
64 | c1cncc(COCC2C[C@@H]3OCCN(Cc4cccnc4)[C@H]3C2)c1 (stereo partly drawn) | 111.6
65 | CCCC(=O)N1CC[C@@H]2[C@H](CC1)N(Cc1cccnc1)CCS2(=O)=O.O=C(O)C(F)(F)F.O=C(O)C(F)(F)F | -5.055
66 | O=C(Nc1ccccc1)C1CCCN(c2cc(-n3cncn3)ncn2)C1 (stereo not drawn) | -3.274
67 | CNC(=O)c1cnn2c(C3CCCN3)ccnc12 (stereo not drawn) | 113.8
68 | CCC(CNC1CCN(C(=O)N(C)C)CC1)Oc1ccccc1C (stereo not drawn) | 14.11
69 | CC(C)[C@@H]1CN(Cc2cnc(C3CCCCC3)nc2)C[C@H]1N(C)C | -9.184
70 | CCc1ccc(C2COCCN2C(=O)Nc2cc(C)on2)o1 (stereo not drawn) | -5.597
71 | CC(=O)N1CCN(Cn2nc(-c3ccc(F)cc3)oc2=O)CC1 | 6.471
72 | CN(Cc1ccccc1OC(F)(F)F)C(=O)C1CCCN(C(N)=O)C1 (stereo not drawn) | 15.24
73 | COc1nc(C)c(C(=O)N2CCc3[nH]nc(C4CCCC4)c3C2)s1 | -0.6209
74 | CN(C)CC(c1ccccc1)N(C)C(=O)c1cccc(NCC(=O)O)c1 (stereo not drawn) | 104.1
75 | C[C@H](N)C(=O)N1CCC(c2[nH]ncc2-c2ccccc2)CC1 | 108.2
76 | CC(C)CS(=O)(=O)Nc1ccc([C@H]2OCC(=O)N[C@@H]2CO)cc1 | -5.323
77 | O=C(CCn1cccn1)NCCOc1ncc(Cl)cc1Cl | 81.6
78 | CC(C)CS(=O)(=O)N1C[C@H]2C[C@H](C(=O)N3CCCC3)[C@@H](C1)O2 | 109.6

Row | Compound | Percent Effect [%]
79 | COc1ccc(Cc2noc(C3=NN(C)C(=O)CC3)n2)cc1OC | -17.82
80 | CCCc1nc(CN(CC)C(=O)c2ccc3c(c2)nnn3C)no1 | 9.755
81 | O=C(CNC1(CCO)CCOCC1)Nc1ccc(F)cc1F | 0.1585
82 | CC(=O)N1CCN([C@@H]2CC[C@@H](NC(=O)c3cncc(C)c3)[C@H]2O)CC1 | -9.247
83 | CCN(Cc1noc(C)n1)C(=O)CCc1scnc1C | 1.92
84 | Cn1nc(C#N)c2c1CN(C(=O)c1cccnc1)CCC2.O=C(O)C(F)(F)F | 29.43
85 | Cc1ccc2cccc(C(=O)NCC3CCN(C(C)C)C3)c2n1 (stereo not drawn) | -2.471
86 | Cc1cc(-c2cnn(CCNC(=O)c3cccnc3)c2C2CC2)on1.Cl | -6.458
87 | CCn1nnc2c1C(COC)CN(Cc1cccs1)C2.O=C(O)C(F)(F)F (stereo not drawn) | -4.503
88 | CN(C)CCN1CC2(CCN(C(=O)c3cnccn3)CC2)OC1=O | -7.77
89 | COc1ccc(C2=CCN(C(=O)CN(C)CC(N)=O)CC2)cc1 | -8.253
90 | CN(CC1(O)CCN(c2ccnc3ccncc23)CC1)C(=O)CCN | 110.4
91 | Cc1cc(NC(=O)Cn2nc(C)c(C#N)c2N)ccc1Br | -7.247
92 | COCc1nc(C(=O)N2CCCCC2Cn2cc(C)cn2)cs1 (stereo not drawn) | 2.393
93 | O=C(Nc1cccc(CN2CCOC2=O)c1)N1CCSCC1 | 46.29
94 | O=c1c2c(ncn1CCO)nc1n2CCC1 | 3.555
95 | CCN(C)c1ncnc2c1CCN(S(=O)(=O)c1ccccc1)CC2.O=C(O)C(F)(F)F | 77.11
96 | CC(=O)Nc1c(C)noc1/C=C\c1ccc(S(=O)(=O)NC2CC2)cc1 | 127.5
97 | CCc1nc(C2CCCN(C(=O)NC(C)C)C2)no1 (stereo not drawn) | 123.4
98 | Cn1cccc1C(=O)COc1ccc(S(N)(=O)=O)cc1 | 87.78
99 | CC(=O)Nc1cccc(C(=O)N(C)C(C)Cc2cc(C)ccn2)c1 (stereo not drawn) | 4.881
100 | CCOC(=O)COc1cccc(NC(=O)C2COCCO2)c1 (stereo not drawn) | -0.4507
101 | CCc1c(C(=O)N2CC[C@H](N3CCOCC3)[C@H](CCCO)C2)csc1C | -10.58
102 | COCc1cnc2n1CCN(C(=O)c1cc3ccccc3o1)C2C (stereo not drawn) | -14.51
103 | CC(C)(C)C(=O)N1CC[C@@H]2[C@H](CC1)N(S(C)(=O)=O)CCS2(=O)=O | 98.9
